Laboratory results from ChEMBL document CHEMBL1961873, “Compounds: GSK PKIS; Assays: Nanosyn kinase panel” (2012).

Legend:
[1] = target: T1, Muscle, skeletal receptor tyrosine-protein kinase (Homo sapiens) (UniProt O15146); conditions: at 1 µM;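 note: reported value is the mean percent inhibition of MuSK kinase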
T1 sequence (whole entry): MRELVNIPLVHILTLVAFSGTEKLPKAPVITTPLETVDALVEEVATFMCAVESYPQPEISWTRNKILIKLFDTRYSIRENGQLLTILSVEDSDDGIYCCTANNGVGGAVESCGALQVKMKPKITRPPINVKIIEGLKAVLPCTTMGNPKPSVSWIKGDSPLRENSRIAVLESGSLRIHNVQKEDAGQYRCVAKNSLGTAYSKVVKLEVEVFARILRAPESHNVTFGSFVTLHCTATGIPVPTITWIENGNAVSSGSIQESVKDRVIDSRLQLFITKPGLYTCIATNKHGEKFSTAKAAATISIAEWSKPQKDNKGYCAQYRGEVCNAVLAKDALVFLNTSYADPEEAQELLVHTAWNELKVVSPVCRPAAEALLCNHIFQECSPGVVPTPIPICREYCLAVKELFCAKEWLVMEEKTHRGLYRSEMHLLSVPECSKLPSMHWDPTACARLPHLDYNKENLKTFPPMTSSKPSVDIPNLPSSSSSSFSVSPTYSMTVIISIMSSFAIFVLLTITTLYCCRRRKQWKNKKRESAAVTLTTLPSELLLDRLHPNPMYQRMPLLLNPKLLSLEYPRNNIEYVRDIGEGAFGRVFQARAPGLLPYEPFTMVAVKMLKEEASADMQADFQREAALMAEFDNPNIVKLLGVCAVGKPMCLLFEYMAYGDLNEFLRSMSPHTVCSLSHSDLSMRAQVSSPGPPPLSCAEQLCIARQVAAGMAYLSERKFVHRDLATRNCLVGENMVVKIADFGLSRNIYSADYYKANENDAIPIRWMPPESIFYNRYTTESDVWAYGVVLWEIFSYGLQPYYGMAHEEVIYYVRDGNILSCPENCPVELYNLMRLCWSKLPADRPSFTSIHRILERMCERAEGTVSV

[2] = target: Platelet-derived growth factor receptor alpha (Homo sapiens) (UniProt P16234); conditions: at 0.1 µM
[3] = target: Platelet-derived growth factor receptor alpha (Homo sapiens) (UniProt P16234); conditions: at 1 µM
[4] = test system: Platelet-derived growth factor receptor alpha (Homo sapiens), P16234 [D842V]; conditions: at 0.1 µM
[5] = test system: Platelet-derived growth factor receptor alpha (Homo sapiens), P16234 [D842V]; conditions: at 1 µM
[6] = test system: Platelet-derived growth factor receptor alpha (Homo sapiens), P16234 [T674I]; conditions: at 0.1 µM
[7] = test system: Platelet-derived growth factor receptor alpha (Homo sapiens), P16234 [T674I]; conditions: at 1 µM
[8] = test system: Platelet-derived growth factor receptor alpha (Homo sapiens), P16234 [V561D]; conditions: at 0.1 µM
[9] = test system: Platelet-derived growth factor receptor alpha (Homo sapiens), P16234 [V561D]; conditions: at 1 µM
[10] = target: Platelet-derived growth factor receptor beta (Homo sapiens) (UniProt P09619); conditions: at 0.1 µM
[11] = target: Platelet-derived growth factor receptor beta (Homo sapiens) (UniProt P09619); conditions: at 1 µM
[12] = target: Tyrosine-protein kinase FRK (Homo sapiens) (UniProt P42685); conditions: at 0.1 µM
[13] = target: Tyrosine-protein kinase FRK (Homo sapiens) (UniProt P42685); conditions: at 1 µM
[14] = target: Protein-tyrosine kinase 2-beta (Homo sapiens) (UniProt Q14289); conditions: at 0.1 µM
[15] = target: Protein-tyrosine kinase 2-beta (Homo sapiens) (UniProt Q14289); conditions: at 1 µM
[16] = target: Proto-oncogene tyrosine-protein kinase receptor Ret (Homo sapiens) (UniProt P07949); conditions: at 0.1 µM
[17] = target: Proto-oncogene tyrosine-protein kinase receptor Ret (Homo sapiens) (UniProt P07949); conditions: at 1 µM
[18] = test system: Proto-oncogene tyrosine-protein kinase receptor Ret (Homo sapiens), P07949 [V804L]; conditions: at 0.1 µM
[19] = test system: Proto-oncogene tyrosine-protein kinase receptor Ret (Homo sapiens), P07949 [V804L]; conditions: at 1 µM
[20] = test system: Proto-oncogene tyrosine-protein kinase receptor Ret (Homo sapiens), P07949 [Y791F]; conditions: at 0.1 µM

Chain of Protein-tyrosine kinase 2-beta (Homo sapiens) (Q14289 whole entry, looked up): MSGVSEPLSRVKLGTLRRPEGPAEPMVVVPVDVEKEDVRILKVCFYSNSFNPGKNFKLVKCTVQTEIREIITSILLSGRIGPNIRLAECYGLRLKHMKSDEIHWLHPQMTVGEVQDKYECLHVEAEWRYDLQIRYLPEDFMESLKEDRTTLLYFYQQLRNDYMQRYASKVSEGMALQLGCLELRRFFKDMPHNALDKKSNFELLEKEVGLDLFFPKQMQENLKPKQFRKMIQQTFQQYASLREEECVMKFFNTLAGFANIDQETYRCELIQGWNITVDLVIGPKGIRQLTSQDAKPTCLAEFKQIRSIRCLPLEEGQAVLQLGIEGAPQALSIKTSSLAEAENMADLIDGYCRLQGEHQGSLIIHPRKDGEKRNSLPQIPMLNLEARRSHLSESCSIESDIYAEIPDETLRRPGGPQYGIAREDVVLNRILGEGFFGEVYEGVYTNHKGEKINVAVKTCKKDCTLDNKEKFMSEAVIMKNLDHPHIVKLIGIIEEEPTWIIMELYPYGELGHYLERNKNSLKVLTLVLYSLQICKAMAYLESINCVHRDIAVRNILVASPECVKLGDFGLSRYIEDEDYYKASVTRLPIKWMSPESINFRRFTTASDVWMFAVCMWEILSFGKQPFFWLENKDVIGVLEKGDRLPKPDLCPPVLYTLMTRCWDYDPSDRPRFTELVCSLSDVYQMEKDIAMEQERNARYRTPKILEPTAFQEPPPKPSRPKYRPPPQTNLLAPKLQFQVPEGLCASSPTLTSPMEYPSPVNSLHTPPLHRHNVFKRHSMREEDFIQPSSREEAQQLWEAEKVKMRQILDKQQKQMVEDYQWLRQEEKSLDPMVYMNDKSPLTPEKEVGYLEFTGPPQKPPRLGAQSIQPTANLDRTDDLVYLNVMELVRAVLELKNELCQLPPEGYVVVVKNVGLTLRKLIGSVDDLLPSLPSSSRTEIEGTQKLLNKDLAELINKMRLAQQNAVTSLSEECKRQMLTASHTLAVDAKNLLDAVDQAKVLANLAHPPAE
Chain of Proto-oncogene tyrosine-protein kinase receptor Ret (Homo sapiens), P07949 [V804L] (P07949 whole entry V804L): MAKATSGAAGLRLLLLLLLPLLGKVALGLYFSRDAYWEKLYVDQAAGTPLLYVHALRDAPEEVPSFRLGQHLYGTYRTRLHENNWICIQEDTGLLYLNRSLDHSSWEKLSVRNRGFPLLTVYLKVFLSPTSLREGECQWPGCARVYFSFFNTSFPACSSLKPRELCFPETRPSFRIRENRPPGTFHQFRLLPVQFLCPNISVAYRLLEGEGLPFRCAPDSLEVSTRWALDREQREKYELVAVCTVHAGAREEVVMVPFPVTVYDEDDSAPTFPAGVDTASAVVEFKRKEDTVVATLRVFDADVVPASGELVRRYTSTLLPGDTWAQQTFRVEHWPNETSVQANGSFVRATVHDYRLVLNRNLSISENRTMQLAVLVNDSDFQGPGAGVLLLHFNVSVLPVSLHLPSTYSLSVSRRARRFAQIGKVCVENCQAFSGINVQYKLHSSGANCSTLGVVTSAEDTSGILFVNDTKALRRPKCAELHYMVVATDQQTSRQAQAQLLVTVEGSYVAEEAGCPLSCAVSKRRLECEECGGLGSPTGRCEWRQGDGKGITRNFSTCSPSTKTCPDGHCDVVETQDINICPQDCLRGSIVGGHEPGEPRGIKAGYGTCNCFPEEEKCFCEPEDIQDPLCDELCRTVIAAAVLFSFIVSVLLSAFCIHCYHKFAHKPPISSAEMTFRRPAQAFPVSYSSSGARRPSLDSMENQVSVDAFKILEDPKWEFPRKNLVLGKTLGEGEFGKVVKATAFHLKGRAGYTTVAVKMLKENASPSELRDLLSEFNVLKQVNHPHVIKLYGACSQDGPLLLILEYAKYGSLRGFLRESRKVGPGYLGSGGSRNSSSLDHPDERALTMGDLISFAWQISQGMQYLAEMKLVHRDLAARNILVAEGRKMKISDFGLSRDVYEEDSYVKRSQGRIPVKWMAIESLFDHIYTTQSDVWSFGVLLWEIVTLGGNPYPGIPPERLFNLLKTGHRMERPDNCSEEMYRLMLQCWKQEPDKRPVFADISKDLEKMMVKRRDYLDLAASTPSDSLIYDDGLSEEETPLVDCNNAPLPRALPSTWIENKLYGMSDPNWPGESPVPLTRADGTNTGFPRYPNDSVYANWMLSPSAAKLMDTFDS
Chain of Platelet-derived growth factor receptor alpha (Homo sapiens), P16234 [V561D] (P16234 whole entry V561D): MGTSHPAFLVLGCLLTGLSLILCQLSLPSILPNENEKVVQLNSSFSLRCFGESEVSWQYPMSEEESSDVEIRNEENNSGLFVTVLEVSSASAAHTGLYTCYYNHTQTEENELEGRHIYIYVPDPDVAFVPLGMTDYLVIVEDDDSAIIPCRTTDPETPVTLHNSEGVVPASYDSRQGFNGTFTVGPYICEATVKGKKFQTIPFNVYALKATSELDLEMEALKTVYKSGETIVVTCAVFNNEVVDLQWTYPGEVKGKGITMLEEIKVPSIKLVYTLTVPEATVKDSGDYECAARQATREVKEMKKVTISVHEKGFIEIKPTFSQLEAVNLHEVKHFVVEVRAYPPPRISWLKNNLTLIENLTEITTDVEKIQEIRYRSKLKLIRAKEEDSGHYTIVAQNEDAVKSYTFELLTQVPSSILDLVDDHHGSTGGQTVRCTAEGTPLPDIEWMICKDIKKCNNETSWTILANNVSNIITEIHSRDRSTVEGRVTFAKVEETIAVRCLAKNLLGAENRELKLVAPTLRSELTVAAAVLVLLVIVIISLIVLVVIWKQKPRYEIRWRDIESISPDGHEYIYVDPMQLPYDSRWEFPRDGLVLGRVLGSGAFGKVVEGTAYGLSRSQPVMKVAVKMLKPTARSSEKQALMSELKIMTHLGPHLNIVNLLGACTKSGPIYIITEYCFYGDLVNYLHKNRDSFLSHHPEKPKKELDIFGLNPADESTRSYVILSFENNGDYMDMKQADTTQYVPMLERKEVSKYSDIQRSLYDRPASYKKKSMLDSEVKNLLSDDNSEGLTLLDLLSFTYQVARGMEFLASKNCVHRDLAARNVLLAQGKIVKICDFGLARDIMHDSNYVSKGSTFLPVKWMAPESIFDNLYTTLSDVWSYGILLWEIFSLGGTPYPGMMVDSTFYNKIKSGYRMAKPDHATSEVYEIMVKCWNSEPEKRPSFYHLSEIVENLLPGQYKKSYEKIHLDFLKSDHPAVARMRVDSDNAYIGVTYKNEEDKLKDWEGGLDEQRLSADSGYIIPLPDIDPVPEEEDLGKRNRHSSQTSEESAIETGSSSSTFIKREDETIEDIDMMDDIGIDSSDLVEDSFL
Chain of Platelet-derived growth factor receptor alpha (Homo sapiens) (P16234 whole entry): as the sequence (P16234 whole entry V561D) above, with D561V counted along it
Chain of Tyrosine-protein kinase FRK (Homo sapiens) (P42685 whole entry): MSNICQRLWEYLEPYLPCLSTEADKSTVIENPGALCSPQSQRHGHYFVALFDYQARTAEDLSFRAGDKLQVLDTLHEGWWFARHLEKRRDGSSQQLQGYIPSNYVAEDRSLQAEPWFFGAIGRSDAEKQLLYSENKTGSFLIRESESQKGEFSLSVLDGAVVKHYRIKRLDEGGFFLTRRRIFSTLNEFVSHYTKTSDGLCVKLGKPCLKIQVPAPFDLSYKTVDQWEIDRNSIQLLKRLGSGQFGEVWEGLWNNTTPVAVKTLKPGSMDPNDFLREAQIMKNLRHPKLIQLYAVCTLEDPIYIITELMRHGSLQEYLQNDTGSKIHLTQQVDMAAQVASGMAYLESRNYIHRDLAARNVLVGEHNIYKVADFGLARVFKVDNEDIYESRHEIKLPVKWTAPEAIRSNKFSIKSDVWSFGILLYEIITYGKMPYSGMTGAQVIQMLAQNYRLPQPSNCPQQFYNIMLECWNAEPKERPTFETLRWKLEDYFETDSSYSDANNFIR

Row | Compound | inhibition [1] [%] | inhibition [2] [%] | inhibition [3] [%] | inhibition [4] [%] | inhibition [5] [%] | inhibition [6] [%] | inhibition [7] [%] | inhibition [8] [%] | inhibition [9] [%] | inhibition [10] [%] | inhibition [11] [%] | inhibition [12] [%] | inhibition [13] [%] | inhibition [14] [%] | inhibition [15] [%] | inhibition [16] [%] | inhibition [17] [%] | inhibition [18] [%] | inhibition [19] [%] | inhibition [20] [%]
1 | Clc1ccc(-c2nn3ncccc3c2-c2ccnc(Nc3ccccc3)n2)cc1 | 1.46 | 6.5 | 31.3 | 6.95 | 18.8 | 3.65 | 8.75 | 12.4 | 42 | 6.84 | 39.4 | 0.95 | 3.48 | 7.96 | 14.7 | 8.76 | 42 | 4.29 | 4.92 | 9.6
2 | CC(C)(CO)CNC(=O)c1ccc2c(c1)/C(=N/Nc1ccc(S(N)(=O)=O)cc1)C(=O)N2 | 21.6 | 18.7 | 62.5 | 23.2 | 77.3 | -0.15 | 6.93 | 15.7 | 65.4 | 38.7 | 72.3 | -0.08 | -0.01 | -4.01 | 18.8 | 9.94 | 49.1 | 33.5 | 72.5 | 13.8
3 | COc1cccc(-c2c[nH]c3c(N/N=C/c4ccncc4)ncnc23)c1 | 48.8 | 64 | 82.8 | 72.2 | 94.4 | 21.8 | 82.2 | 59.7 | 93 | 55 | 81.1 | 1.61 | 3.28 | 2.76 | 9.78 | 10.7 | 37.9 | 7.65 | 30.7 | 10.2
4 | FC(F)(F)c1cccc(-c2nn3ncccc3c2-c2ccnc(Nc3ccc4c(c3)OCCO4)n2)c1 | 2.21 | 5.63 | 15.1 | 3.38 | 5.8 | 2.79 | 3.91 | 1.96 | 15.8 | 6.05 | 14.4 | 0.89 | 5.26 | -0.64 | 13.1 | 7.52 | 31.8 | 4.11 | 2.86 | 7.75
5 | COc1ccc(CNC(=O)c2ccc(-c3cc(-c4nnc(C)o4)ccc3C)cc2)cc1 | -7.05 | 12.6 | 16.5 | 3.66 | 3.96 | 5.1 | 6.47 | 7.3 | 4.07 | 8.68 | 13 | 0.66 | 1.5 | -0.09 | 5.83 | 7.22 | 7.69 | 14 | 15.8 | 6.44
6 | CC1=C(C(=O)Nc2cc(Cl)c3[nH]ncc3c2)C(c2ccc(C(F)(F)F)cc2)CC(=O)N1 (stereo not given) | 9.6 | 4.87 | 8.87 | 2.44 | 4.3 | 5.17 | 7.54 | 4.08 | 4.27 | 0.58 | 3.69 | 3.64 | 7.85 | 5.71 | 9.35 | 4.22 | 15.2 | 4.98 | 33.3 | 2.42
7 | COc1cc2c(cc1Nc1nc(Nc3ccsc3C(N)=O)c3cc[nH]c3n1)N(C(=O)CN(C)C)CCC2(C)C | 62.4 | 21.6 | 63.2 | 5.04 | 20.5 | 8.69 | 16.9 | 13.1 | 46.1 | 15.1 | 62.7 | 2.92 | 8.45 | 88.3 | 96.7 | 8.13 | 14.1 | 12.9 | 38.1 | 8.97
8 | CC(C)COC(=O)c1ccc2c(c1)/C(=C/Nc1ccc(S(N)(=O)=O)cc1)C(=O)N2 | 51.3 | 53.2 | 84.3 | 60.7 | 93.1 | 4.41 | 38.9 | 44.7 | 88.4 | 66.3 | 86 | -0.58 | 1.92 | 2.4 | 16.5 | 34 | 78 | 54.5 | 82.4 | 25.2
9 | O=C(Nc1n[nH]c2cc(-c3ccc(F)cc3)ccc12)C1CC1 | 4.55 | 4.52 | 14.6 | 4.21 | 12.9 | 3.24 | 8.33 | 4.41 | 13.2 | 2.29 | 7.77 | 1.74 | 2.21 | 9.12 | 9.39 | 2.79 | 3.73 | 2.36 | 3.06 | 4.2
10 | Fc1ccc(-c2cc(-c3c[nH]nc3-c3ccccn3)ccn2)cc1 | -0.34 | 5.93 | 19.8 | 4.02 | 21.2 | 5.49 | 10.1 | 4.91 | 11.8 | 3.85 | 11.8 | 2.82 | 1.26 | 7.36 | 19.4 | 5.13 | 2.43 | 2.33 | 8.21 | 3.92
11 | CCn1c(-c2nonc2N)nc2c(C#CC(C)(C)O)nc(OC[C@H](N)c3ccccc3)cc21 | 5.52 | 4.66 | 43.8 | 12.2 | 61.6 | 9.88 | 47 | 4.88 | 42.3 | 13 | 57.2 | -0.38 | 2.68 | 1.28 | 9.96 | 6.89 | 38 | 1.38 | 6.67 | 18.6
12 | Cc1ccc(O)cc1Nc1ccnc2cc(-c3ccccn3)ccc12 | 5.77 | 67.2 | 89.5 | 81.4 | 96.2 | 7.02 | 6.98 | 70.4 | 105 | 53.4 | 87 | 18.9 | 68.2 | 10.1 | 17.6 | 84.2 | 89.8 | 4.72 | 3.44 | 92.3
13 | c1cc(-c2cnn3nc(N4CCOCC4)ccc23)nc(NC2CC2)n1 | 9.05 | 31.9 | 76.8 | 21.2 | 75.8 | 2.78 | 17.5 | 18.1 | 72.4 | 12.5 | 51.7 | 1.71 | 1.99 | 15.8 | 15.4 | 5.62 | 15.6 | 3.15 | 8.37 | 6.04
14 | COC(=O)Nc1nc2ccc(S(=O)(=O)c3ccc(NC(=O)Nc4cc(C(F)(F)F)ccc4F)cc3)cc2[nH]1 | 4.85 | 2.65 | 4.3 | 3.19 | 0.61 | 3.85 | 2.62 | 2.98 | 3.2 | 5.73 | 4.49 | 2.02 | 0.33 | 2.8 | 6.27 | 5.15 | 5.22 | 5.11 | 2.64 | 5.5
